Source: PubChem (several laboratories)
Only some compounds are listed: those with a hit (about 2.5% of all), similar ones and a draw of the others.
PKA-R1A activ: activators of PKA-R1A complex | PKA-R1A dissociation, Cy5-IP20 fluorescence polarization; scaled: DMSO 0%, 113 µM cGMP 100% | activation, % at 11.4 µM | 0.083% of 340,000 active | AID 504707;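 active = percent activation above the mean of all tested compounds plus 3 SD, cut at about 19% in these data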;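 also: higher means more PKAc released from R1A so a rise in polarization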
CHT PAM: allosteric activators of human choline transporter CHT; Q9GZV3; CHT-expressing cells, membrane potential dye, choline EC20; stronger effect = higher value; LV-AA mutant CHT in HEK293 cells; B-score at 10 µM; 0.49% of 310,000 active; AID 488977;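 active = initial fluorescence not abnormally high and integrated response B-score, plate-corrected, over 3 SD above library mean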
Target sequence (Q9GZV3 whole entry, looked up): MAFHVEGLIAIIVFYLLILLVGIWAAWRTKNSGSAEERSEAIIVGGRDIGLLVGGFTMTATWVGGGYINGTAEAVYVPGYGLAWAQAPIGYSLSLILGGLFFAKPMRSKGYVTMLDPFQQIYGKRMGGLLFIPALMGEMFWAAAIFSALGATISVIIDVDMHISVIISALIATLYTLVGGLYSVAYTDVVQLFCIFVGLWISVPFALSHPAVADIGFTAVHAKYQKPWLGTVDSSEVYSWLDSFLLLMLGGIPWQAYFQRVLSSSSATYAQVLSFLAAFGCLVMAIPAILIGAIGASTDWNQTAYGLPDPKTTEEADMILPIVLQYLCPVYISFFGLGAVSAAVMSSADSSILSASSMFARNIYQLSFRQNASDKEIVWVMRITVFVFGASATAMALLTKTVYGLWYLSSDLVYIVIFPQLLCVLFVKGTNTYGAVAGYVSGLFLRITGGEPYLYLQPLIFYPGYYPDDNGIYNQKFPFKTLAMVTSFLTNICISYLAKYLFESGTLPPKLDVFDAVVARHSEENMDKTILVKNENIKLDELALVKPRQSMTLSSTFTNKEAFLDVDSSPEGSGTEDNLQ
ANO1 activ: activates or potentiates the mouse TMEM16A chloride channel | 0.3% of 340,000 active | B-score at 10 µM | Q8BHY3 | HEK293 TMEM16A/YFP-H148Q/I152L, iodide quench fluorescence; stronger effect = lower value | AID 623877;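 active = fluorescence-ratio B-score plate-corrected deviation score at least 3 library SD below zero, with starting fluorescence score within 5 deviations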;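 also: channel opened by trigger with iodide after compound preincubation; score built on the fluorescence ratio of max minus min over baseline; more negative score means more quench and so TMEM16A activation or potentiation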
CHT block: inhibitors of human choline transporter CHT. Q9GZV3. CHT-expressing cells, membrane potential dye, choline response; stronger effect = lower value. B-score at 10 µM. 0.86% of 310,000 active. AID 488975;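 active = B-score over 3 SD under the library average, and starting fluorescence ratio not unusually high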;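 also: choline stimulus applied at its EC90 after an EC20 pre-addition; B-score computed on integrated fluorescence ratio after choline addition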
PKA-R2B act: activators of human PKA-R2B complex. P22694+P31323. PKA-R2B holoenzyme dissociation, Cy5-IP20 fluorescence polarization; R2B truncated from residue 108, S112A mutant; 0% DMSO only, 100% 113 µM cGMP. activation, % at 11.4 µM. 0.079% of 340,000 active;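 active = activation above a cutoff set at the mean over all compounds plus 3 SD, cut at about 18% in these data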;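 also: higher means more holoenzyme dissociation and a rise in polarization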
ANO1 block: inhibitors of mouse TMEM16A calcium-activated chloride channel; HEK293 TMEM16A/YFP iodide influx fluorescence, ionomycin; normalized B-score (activity score, 25-100; higher = stronger inhibition) at 10 µM; 1.2% of 310,000 active; AID 588511;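 active = ratio plate-corrected score three or more library SD toward inhibition, starting fluorescence score within five deviations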;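 also: score derived from kinetic fluorescence span divided by baseline fluorescence per well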
CHT act confirm: human CHT activation, confirmatory screen; AID 504833; activation, % at 10 µM; shares compounds with CHT PAM; 91% of 2,500 active; CHT-expressing cells, membrane potential dye fluorescence (FDSS); % of choline EC20–EC90 response window; HEK293 expressing CHT LV-AA mutant; choline added at its EC20;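 active = primary screen active, with duplicate mean activation above negative control mean plus 3 SD, cut at about 11% in these data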
HEK293 MP dye: CHT activator counter-screen hit in parental HEK293 cells; ratio readout change at 10 µM, hits read low; membrane potential dye fluorescence (FDSS); measured after EC20 choline addition; shares compounds with CHT PAM; 62% of 2,500 active; AID 623908;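 active = duplicate-averaged ratio beyond 3 SD from buffer wells, up or down, though filed actives are nearly all decreases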
Active calls of the source: *; i = inactive; x = no result given.

SMILES	PKA-R1A activ	CHT PAM	ANO1 activ	CHT block	PKA-R2B act	ANO1 block	CHT act confirm	HEK293 MP dye
COc1ccc(N2CCN(c3oc(COc4ccccc4)nc3C#N)CC2)cc1	5	i	i	i	-2	i	35*	i
C#CCOCCOCCOCCNc1nc(N2CCOCC2)nc(N2CCN(C(=O)CCCCCCCCCCNC(=O)[C@@H]([C@H](C)CC)n3cc(CCCCCN)nn3)CC2)n1	1	8.4*	i	i	-15	i	6	-32*
CCCCN(CCCNC(=O)c1ccc(CS(=O)(=O)c2c(Cl)cccc2Cl)o1)Cc1ccccc1	0	i	i	i	0	i	44*	-42*
Cn1c(=N)n(CC(=O)c2ccc(Br)s2)c2ccccc21	-4	i	i	i	-5	i	x	x
O=C(CSc1nc2nc(-c3cccs3)cc(C(F)(F)F)c2c(=O)[nH]1)C(F)(F)F	10	i	x	i	-2	i	x	x
CCOC(=O)Cc1csc(NC(=O)CSc2nc(=O)[nH]c3c2CCC3)n1	-8	i	i	i	2	i	x	x
Cc1ccc(-c2nnc(Sc3nc4ccccc4o3)c3ccccc23)cc1	5	i	i	i	3	i	x	x
O=C(CSc1nc(-c2ccc(F)cc2)cs1)NCC1CCCO1 (configuration not stated)	-2	x	i	x	9	x	x	x
C[n+]1c2n(c3ccccc31)N=C(c1cc(C(C)(C)C)c(O)c(C(C)(C)C)c1)CS2	2	40*	i	i	5	100*	66*	-36*
O=C(NCCc1ccc(F)cc1)Nc1ccc([N+](=O)[O-])cc1	-6	i	i	i	2	i	x	x
O=C(Nc1nnc(-c2ccc(Br)cc2)o1)c1cccc(N2C(=O)CCC2=O)c1	-13	i	i	i	2	i	x	x
CNC[C@@H](Cc1ccccc1)NC[C@@H](CC1CCCCC1)NCCCc1ccccc1	6	i	i	i	3	i	x	x
CCC1=[N+](C)c2cccc3cccc(c23)N1C	-8	9.6*	i	i	-8	i	71*	-86*
COc1ccc(CN(CC(O)COCc2ccccc2)S(=O)(=O)c2ccccc2Br)cc1 (configuration not stated)	-10	x	x	x	-8	x	x	x
Cc1ccc(NC(=O)CCS(=O)(=O)c2ccccc2)cc1S(=O)(=O)N1CCCCCC1	-2	x	i	x	-8	x	x	x
CC1(C(=O)c2ccccc2)C2c3c(ccc4ccccc34)OC(=O)C21C(=O)N1CCOCC1 (configuration not stated)	-2	7.3*	i	i	-5	i	16*	i
COC(=O)c1sc(NC(=O)C(C)c2ccccc2)nc1C (configuration not stated)	5	6.7*	i	i	8	i	30*	i
COc1ccc2c(c1)c1ncn(CCCN3CCOCC3)c(=O)c1n2C	4	i	i	i	-2	i	44*	-39*
COC(=O)C1CN(C(=O)C(C)Oc2ccc(C(C)C)cc2)c2ccccc2O1 (configuration not stated)	-11	i	i	i	-7	i	18*	i
CCOCc1cnc(C)nc1NCC(=O)c1c(C)n(C)c2ccc(OC)cc12	4	x	i	x	0	x	x	x
O=C1c2ccccc2S(=O)(=O)c2cc(N3CCC4(CC3)OCCO4)ccc21	x	i	x	i	x	i	x	x
O=C(N[C@@H]1c2ccccc2CC[C@@H]1OCc1ccccc1)c1ccc(-c2ccccc2)cc1	-1	x	x	x	7	x	x	x
CCOc1ccc(-n2c(-c3ccccc3)c[n+]3c2CCCCC3)cc1	-11	13*	i	i	-10	i	44*	i
O=C(NCC1CCN(C(=O)c2c(F)c(F)c(F)c(F)c2F)CC1)c1c(F)c(F)c(F)c(F)c1F	-1	i	i	i	1	i	x	x
